From PubChem BioAssay
Compounds with a hit are over-represented: about 12% of the library has one in this group of screens.
Arbovirus anti = antivirals against arbovirus infection, primary screen, cell-based, full library, 10K replicate subset; arbovirus infection cell-based antiviral screen; inhibition, % at 10 µM; 200,000 tested, 0.37% active; in the data active = inhibition above about 30%
L major viab = Leishmania major promastigote growth inhibition, primary screen. 200,000 tested, 9% active. AID 1063, 2008. Leishmania major promastigotes, resazurin fluorescence viability. inhibition, % at 10 µM; in the data active = inhibition above about 50%;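 note: promastigotes grown with compound for 44 hours at 28 °C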
CHOP inh = inhibitors of CHOP promoter induction, primary screen, cell-based, unfolded protein response, luciferase reporter. CHO-K1 CHOP-promoter luciferase, tunicamycin-induced, 15-18 h. inhibition, % at 10 µM. 220,000 tested, 3.8% active. AID 2732, 2010;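 active = compounds that reduced the stress-induced luciferase reporter signal by more than about 70% of percent inhibition, limit read from the data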;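 note: 0% = tunicamycin plus vehicle and 100% = wells without tunicamycin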
WT yeast gro inh = growth inhibition of WT strain, primary screen, mitochondrial fusion inhibitor project, WT and mutant strains, chemical genetic; AID 1362, 2008; mitochondrial fusion phenotypic screen; 190,000 tested, 2.1% active; inhibition, % at 10 µM; in the data active = inhibition above about 58%; tested in S. cerevisiae
The depositor's hits bear a star.

Screening Cc1ccccc1OCCOc1ccccc1C=C(C#N)C#N returned Arbovirus anti 13, L major viab 78*, CHOP inh 15 and WT yeast gro inh -36.
For O=C(CN1CC(c2ccccc2)CC1=O)N/N=C/c1cc(Br)ccc1O (stereo not given) the results were Arbovirus anti -14, L major viab 98*, CHOP inh 53 and WT yeast gro inh 16.
CCN(c1ccccc1)S(=O)(=O)c1ccc(C(C(=O)OC)C(=O)OC)c([N+](=O)[O-])c1 was read as Arbovirus anti 8, L major viab 99*, CHOP inh 6 and WT yeast gro inh -14.
Screening O=C(Nc1cc(C(F)(F)F)ccc1-n1cncn1)c1ccc(Cl)cc1 returned Arbovirus anti -8, L major viab -2, CHOP inh 17 and WT yeast gro inh 6.
Screening CCNC(=O)[C@H]1O[C@@H](n2cnc3c(N)nc(NCCc4ccc(CCC(=O)O)cc4)nc32)C(O)[C@H]1O (stereo not given in full) returned CHOP inh -16.
Screening O=C(Nc1ccccc1N(C(=O)c1ccco1)S(=O)(=O)c1cccs1)c1ccco1 returned Arbovirus anti -5, L major viab -2, CHOP inh 85* and WT yeast gro inh 15.
CCN(CC)c1ccc(/C=N/NC(=O)OC)c(O)c1 was read as Arbovirus anti -27, L major viab -5, CHOP inh -11 and WT yeast gro inh -15.
`O=C(CSc1nc2ccccc2c(=O)n1Cc1ccco1)NCc1ccccc1` gave L major viab -5.
Screening O=C(NNc1ccc(O)cc1)c1ccc(Br)cc1 returned Arbovirus anti -24, L major viab 98*, CHOP inh 2 and WT yeast gro inh 24.
Screening O=C(Nc1cc(F)c(Br)cc1F)c1ccc(Cl)cc1 returned CHOP inh 33.
CCOC(=O)c1c(NC(=O)CSc2c[nH]c3ccccc23)sc2c1CCCC2 was read as Arbovirus anti -20, L major viab 23, CHOP inh 76* and WT yeast gro inh 14.
Screening OCCN1CCN(C(=S)Nc2cccc(C(F)(F)F)c2)CC1 returned CHOP inh -7.
Screening Cc1cc(Nc2nc(Cl)c(Cl)cc2Cl)n(-c2ccccc2)n1 returned Arbovirus anti -16, L major viab 4, CHOP inh 29 and WT yeast gro inh 65*.
For O=C(c1ccco1)N1CCN(S(=O)(=O)c2cccc([N+](=O)[O-])c2)CC1 the results were Arbovirus anti 0, L major viab -4, CHOP inh 0 and WT yeast gro inh 2.
For Cc1nc(Nc2ccccc2)sc1-c1ccccc1 the results were Arbovirus anti 33*, L major viab -1, CHOP inh 70* and WT yeast gro inh 64*.
`Cc1ccc2c(C(=O)CN3CCN(C(=O)c4ccco4)CC3)c(C)[nH]c2c1` gave CHOP inh 15.
`Cc1ccc(CNC(=O)CCS(=O)(=O)c2ccc(Cl)cc2)cc1` gave Arbovirus anti 3, L major viab -6, CHOP inh 3 and WT yeast gro inh -7.
`Cc1ccc(/C=N/Nc2nc(Cl)c(Cl)cc2Cl)s1` gave Arbovirus anti 11, L major viab -8, CHOP inh 83* and WT yeast gro inh 7.
For NC(=O)c1nc(-c2ccco2)nc2c1[nH]c(=O)n2-c1ccc(Cl)c(Cl)c1 the results were CHOP inh -18.
Screening N#CCCn1nc(-c2ccc(Br)cc2)cc1Nc1ccccc1NC(=O)C(F)(F)F returned Arbovirus anti -26, L major viab 69*, CHOP inh 61 and WT yeast gro inh 39.
Screening O=C(Nc1ccccc1)C1=C[C@@H](c2ccc(Br)cc2)C[C@@H](OCCCCO)O1 returned Arbovirus anti -13, L major viab 7, CHOP inh -18 and WT yeast gro inh 32.
COc1ccccc1CN1C[C@@H]2C[C@@H](c3ccc(C)cc3)N3CCC[C@@]23C1=O was read as Arbovirus anti -5, L major viab -1, CHOP inh 5 and WT yeast gro inh 4.
`Cc1ccccc1NC(=S)N(CCc1c(C)[nH]c2ccc(F)cc12)Cc1ccncc1` gave Arbovirus anti 9, L major viab 98*, CHOP inh 18 and WT yeast gro inh -16.
CCc1c(C)[nH]c2nc3ccccc3n2c1=O was read as Arbovirus anti -1, L major viab 94*, CHOP inh -4 and WT yeast gro inh -15.
`COc1ccc(CCNS(=O)(=O)c2ccc3c(c2)CCN3C(=O)C2CC2)cc1OC` gave Arbovirus anti 2, L major viab 6, CHOP inh 36 and WT yeast gro inh 9.
